# Compound activity (PubChem)
# A selection: hits, their analogues and other compounds. The true share with any hit is near 21%.
# Pf growth 48h: Primary qHTS for delayed death inhibitors of the malarial parasite plastid, 48 hour incubation; AID 504832, 2011; actives 5.9% (n = 310,000); P. falciparum luciferase growth in erythrocytes, 48 h; Potency, µM (doses to about 28.7 µM), for inactives: top-dose activity change, negative = inhibition, most hits filed as inhibitors; note: potency is the fitted concentration of half-maximal effect; % is set by controls: 0 for no effect and ±100 for the full control effect
#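 Compounds are pin-transferred into medium, infected erythrocytes (2% hematocrit, 0.1% parasitemia final) are added, and plates sit one parasite generation at 37 C in 5% CO2. Detection reagent is then added and luminescence measured.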
# NS1 inh: qHTS Assay for Inhibitors of Influenza NS1 Protein Function | Potency, µM (top dose mostly 46.1 µM), inactives show top-dose activity, positive = more growth | actives 0.4% (n = 270,000) | AID 2326, 2010; calls by dose curve; note: potency is the fitted concentration of half-maximal effect; actives are rising curves; nearly all actives have a fitted effect of over 50% in size
#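 Growth recovery, yeast-based: influenza A NS1 expressed in S. cerevisiae causes slow growth, and suppressors are detected by OD600. The parent strain without NS1 is used as positive control.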
# Pf growth 96h: Primary qHTS for delayed death inhibitors of the malarial parasite plastid, 96 hour incubation; P. falciparum luciferase reporter growth, 96 h; Potency, µM (highest dose often 28.7 µM), for the others: at the highest dose activity change, negative = inhibition, usual class: inhibitors; actives 6.9% (n = 320,000); AID 504834, 2011; note: potency is the fitted concentration of half-maximal effect; % is set by controls: 0 for no effect and ±100 for the full control effect
#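 Parasite growth measured via integrated firefly luciferase reporter in P. falciparum. Infected erythrocytes at 2% hematocrit, 0.05% parasitemia final were treated 96 hours at 37 C under 5% CO2, and luminescence was read.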
# Shiga inhibitor: A qHTS for Small Molecule Inhibitors of Shiga Toxin; actives 9.2% (n = 290,000); AID 2315, 2010; inhibition, % at 38.7 µM; Vero cells, Shiga toxin protein synthesis inhibition reporter; in the data active = inhibition mostly above about 28%, no sharp cut-off; inactive = mostly below about 43%; note: 0% is about no effect
# CHX counter: Cycloheximide Counterscreen for Small Molecule Inhibitors of Shiga Toxin; cell reporter, cycloheximide protein synthesis inhibition counterscreen; max response, %; actives 12% (n = 300,000); AID 2314, 2010; in the data active = max response mostly above about 13%, no sharp cut-off; inactive = mostly below about 14%; note: read at 38.3 µM for the half of the compounds with a filed dose; 0% is about no effect
# * = called active by the depositor; ? = inconclusive; . = not tested or not shown; + = active, no number; [ ] = dose if it differs, or a comment. Unless noted, calls come from the whole dose curve; as a rule, active = well fitted inhibition curve with a large enough effect; inconclusive = small, poorly fitted or top-dose-only effect, or another doubt; inactive = no such curve, though single readings can be large or run the other way.
SMILES,Pf growth 48h,NS1 inh,Pf growth 96h,Shiga inhibitor,CHX counter
O=C(CSc1nc2[nH]ncc2c(=O)n1-c1ccccc1)N1CCCCCC1,-21%,3%,10µM*,-2,-2
O=C(NC1CCCC1)C1CCCN(S(=O)(=O)c2ccc(F)cc2)C1 (stereo not drawn),-17%,3%,?,4,-4
COC(=O)c1ccc(C23CC4(C2)[C@H](CN(C)[C@@H]4c2ccccc2)C3c2ccccc2)cc1 (stereo partly drawn),?,2%,?,3,3
COC(=O)[C@@]12CCCCN1[C@H](c1ccc(SC3CCCCC3)c(OC)c1)[C@@H]1C(=O)N(C)C(=O)[C@@H]12,8.3µM*,.,8.3µM*,.,.
Cc1ccc(C(=O)CN2C(=O)NC3(CCCCCC3)C2=O)c(C)c1,113%,.,114%,.,.
Cc1cccc(-n2ncc3c(NCc4ccc5c(c4)OCO5)ncnc32)c1,0%,-13%,-1%,97*,18*
CSc1ccc(CNC(=O)Cc2ccc(NC(=O)C3=C(C)OCCS3)cc2)cc1,125%,6%,?,55*,24*
Brc1ccsc1-c1csc(-c2ccncc2)n1,.,-49%,?,87*,43*
CN(C)CCSc1nnc2sc3ccccc3n12,9%,-1%,41%,25,11
CCCCN(CC)c1nc(N)c2c(N)nc(OCC)cc2c1C#N,.,0%,13µM*,-10,-3
Cc1csc(CN(C)C(=O)C2CCC(=O)N(CCN(C)C)C2)n1 (stereo not drawn),-20%,18%,72%,-2,0
Cc1ccc(NC(=O)c2ccc(OCC3CCCO3)cc2)nc1 (stereo not drawn),85%,.,104%,.,.
CN(CC(=O)Nc1cccc(S(=O)(=O)N2CCCC2)c1)CC(=O)Nc1ccc(Cl)c(C(F)(F)F)c1,15µM*,.,?,.,.
CC(C)C(NC(=O)c1ccccc1F)C(=O)Nc1nccs1 (stereo not drawn),7%,.,?,15,-5
S=c1[nH]cnc2scc(-c3ccccc3)c12,?,10%,0.33µM*,-4,-1
COc1ccc(CC(=O)Nc2nc(-c3cccnc3)cs2)cc1,2%,7%,3%,-10,-4
CC(=O)N(Cc1cc2cc(C)c(C)cc2n2nnnc12)CC1COCCO1 (stereo not drawn),33%,-8%,2.9µM*,-17,-2
COc1ccccc1N/N=C/c1ccc2c(c1)OCO2,6%,7%,50%,45,39*
CCOc1ccc(S(=O)(=O)NN=C2CCN(C(C)=O)CC2)cc1,13%,.,1%,36,28
Cc1c(C(=O)Nc2ccc(F)cc2)oc2ccc(S(=O)(=O)N3CCCC3)cc12,-5%,-10%,0%,-8,-1
COc1ccccc1N1CCN(CC(O)COCCOc2ccc(Br)cc2)CC1 (stereo not drawn),-9%,0%,13µM*,-14,-3
O=C(N[C@H]1CP(=O)(Oc2ccccc2)O[C@H](COCc2ccccc2)[C@H]1O)C(Cl)(Cl)Cl (stereo partly drawn),?,2%,12µM*,-2,25*
O=C(/C=C/c1ccco1)NCc1ccc2c(c1)OCO2,8%,2%,-4%,11,16
O=C(CCCCCN1C(=O)c2cccc3cccc(c23)C1=O)NCCO,-17%,.,-6%,26,4
Cc1cc(/C=C\c2nc(O)c([N+](=O)[O-])c(=O)[nH]2)c(C)n1-c1ccccc1,29%,.,-22%,19,-2
SMILES,Pf growth 48h,NS1 inh,Pf growth 96h,Shiga inhibitor,CHX counter
CC1CCCCN1C(=O)C12CCC(C)(/C(=N/O)C1)C2(C)C (stereo not drawn),2%,0%,20%,-7,-3
CC(/C=C(\C)Nc1ccccc1)=Nc1ccccc1,116%,1%,45%,23,26*
CC1=C(/C=C/C(C)=C\C=C\C(C)=C\C=C\C=C(C)\C=C\C=C(C)\C=C\C2=C(C)C[C@@H](O)CC2(C)C)C(C)(C)C[C@H](O)C1,15µM*,.,7.6µM*,.,.
CCOC(=O)c1sc(N=NC2=C(O)CCCC2=O)c(C(=O)OCC)c1C,0%,.,57%,16,18*
C/C(=N\NC(=O)c1ccc(F)cc1)c1ccc(N2CCOCC2)cc1,0%,-6%,-4%,74*,21*
CC(=O)c1ccc(NC(=O)c2cccs2)cc1,.,-54%,208%,125*,54*
CCCc1noc2c1C(c1cc(Br)ccc1F)C(C#N)=C(N)N2 (stereo not drawn),-8%,-1%,-15%,-3,-6
COc1ccc(Cl)cc1C(=O)O/N=C(\N)c1ccncc1,?,-32%,?,57*,10
Cc1c(C(=O)N(C)CCOc2ccccc2)oc2c(Cl)cccc12,?,.,-11%,.,.
CC/C(O)=C1\C(=O)CCCC1=NCc1nc2ccccc2[nH]1,?,.,-17%,-2,14
Cc1cc(=O)[nH]c(N/N=C/c2cccc(Br)c2)n1,?,2%,-19%,.,15*
Fc1cccc(NC(=S)NCc2ccccc2Cl)c1,?,-8%,?,19,8
O=C(NC1CCCCC1)c1cc(-c2ccccc2O)on1,-38%,0%,103%,109*,27*
O=C(CSc1nnc2c(n1)[nH]c1ccccc12)N1CCCCC1,?,-2%,?,19,2
CN(C)C(=O)N1CCCC(C(=O)NCCc2ccccc2)C1 (stereo not drawn),102%,-51%,46%,95*,26*
CCOC(=O)c1c(CSC(=N)N)n(-c2ccc(Br)cc2)c2cc(Br)c(OC(C)=O)cc12,1.9µM*,?,?,-22,-7
O=C(c1cc2cc(Cl)ccc2oc1=O)N1CCCC1,-7%,4%,.,-4,10
NC(=O)c1ccc(NC(=O)COC(=O)c2ccc(Br)o2)cc1,6%,.,-1%,.,.
CCOC(=O)c1ccc(Nc2ccc([N+](=O)[O-])cn2)cc1,135%,1%,?,+,31*
Cc1cc(C(=O)N2CCCC(C(=O)c3cccc(C(F)(F)F)c3)C2)nc(C)n1 (stereo not drawn),-11%,-3%,?,-16,11
CCn1c(C)nc2cc(C(=O)NNC(=S)Nc3ccc(Cl)cc3)ccc21,-9%,-12%,?,25,22*
N/C(=N\OC(=O)CC1CCCCC1)c1cccnc1,0%,0%,?,14,27*
COc1ccc(/C=N/NC(=O)c2cc(C)oc2C)cc1OCc1ccccc1,-15%,-1%,-16%,32,12*
Cc1ccnc(NC(=O)c2ccc(S(=O)(=O)c3ccccc3)cc2)c1,?,-1%,29%[5.75 µM],38,13
COC(=O)c1cc(NC(=O)/C=C/c2ccc3c(c2)OCO3)cc(C(=O)OC)c1,-3%,2%,-27%,-2,-2
O=C(O)c1cc(Br)ccc1NS(=O)(=O)c1cccc2nsnc12,2%,?,?,10,1
CCCCC1(C)NC(=S)N2N1C(=S)NC2(C)CCCC (stereo not drawn),?,0%,0%,19,1
CN1CCN(C(=O)c2ccc3c(c2)N(Cc2ccc(Cl)cc2)C(=O)c2ccccc2S3=O)CC1 (stereo not drawn),10µM*,-9%,-19%,-18,-3
O=C1CC(=O)CC(c2ccccc2Cl)C1,-17%,?,83%,2,-3
